Source: the supplement of paper PMC6555819

How the values were obtained:
Test in all cases: PBM binding z-score (relative to random genomic background probes); higher = stronger binding; sequences stand for … in GC…GCGATTGACAGCGTAGAATGAAGG
[1] = tested on: FXR:RXRa (NR concentration 270 nM, RXRa partner concentration 90 nM)
Procedure, shortened: (§1)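 Custom Agilent 4×180K protein-binding microarrays carried double-stranded probes. Their 34-nt variable regions held direct-repeat seeds, single-nucleotide variants, half-site ablations and random human genomic background sequences. Arrays were incubated 1 h with ligand-free nuclear receptor dimers in PBS pH 7.4, 2% milk, 0.02% Triton X-100, 1 mM DTT, 0.2 mg/mL BSA and 0.4 mg/ml salmon testes DNA. Antibodies against each partner (one per run) detected binding, and scanned fluorescence was regression-normalized. Binding z-scores use random background probes as reference.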

[2] = tested on: LXRa:RXRa (NR concentration 270 nM, RXRa partner concentration 90 nM)
Procedure, shortened: as §1

[3] = tested on: LXRa homodimer (NR concentration 270 nM)
Procedure, shortened: as §1

[4] = tested on: LXRb:RXRa (NR concentration 270 nM, RXRa partner concentration 90 nM)
Procedure, shortened: as §1

[5] = tested on: LXRb homodimer (NR concentration 270 nM)
Procedure, shortened: as §1

[6] = tested on: PPARa:RXRa (NR concentration 270 nM, RXRa partner concentration 90 nM)
Procedure, shortened: as §1

[7] = tested on: PPARg:RXRa (NR concentration 180 nM, RXRa partner concentration 90 nM)
Procedure, shortened: as §1

[8] = tested on: PPARg:RXRa 270nM:90nM, anti-RXR (NR concentration 270 nM, RXRa partner concentration 90 nM)
Procedure, shortened: as §1

[9] = tested on: PPARg:RXRa 30nM:10nM, anti-RXR (NR concentration 30 nM, RXRa partner concentration 10 nM)
Procedure, shortened: as §1

[10] = tested on: PPARg:RXRa 90nM:30nM, anti-RXR (NR concentration 90 nM, RXRa partner concentration 30 nM)
Procedure, shortened: as §1

[11] = tested on: PPARg:RXRa DBDmut IVT, anti-RXR (DBD mutation: RXRa K156A/R161A, NR concentration 270 nM, RXRa partner concentration 90 nM)
Procedure, shortened: as §1

[12] = tested on: PPARg:RXRa IVT, anti-PPARg (NR concentration 270 nM, RXRa partner concentration 90 nM)
Procedure, shortened: as §1

[13] = tested on: PPARg DBDmut:RXRa IVT, anti-PPARg (DBD mutation: PPARg1 K132A/R137A, NR concentration 270 nM, RXRa partner concentration 90 nM)
Procedure, shortened: as §1

[14] = tested on: PPARg DBDmut IVT, anti-PPARg (DBD mutation: PPARg1 K132A/R137A, NR concentration 270 nM)
Procedure, shortened: as §1

[15] = tested on: PPARg homodimer (NR concentration 180 nM)
Procedure, shortened: as §1

[16] = tested on: PXR:RXRa (NR concentration 270 nM, RXRa partner concentration 90 nM)
Procedure, shortened: as §1

[17] = tested on: PXR homodimer (NR concentration 270 nM)
Procedure, shortened: as §1

[18] = tested on: RARa:RXR (NR concentration 270 nM, RXRa partner concentration 90 nM)
Procedure, shortened: as §1

[19] = tested on: RARa homodimer (NR concentration 270 nM)
Procedure, shortened: as §1

[20] = tested on: RARb:RXRa (NR concentration 270 nM, RXRa partner concentration 90 nM)
Procedure, shortened: as §1

Sequence | PBM binding z-score [1] | PBM binding z-score [2] | PBM binding z-score [3] | PBM binding z-score [4] | PBM binding z-score [5] | PBM binding z-score [6] | PBM binding z-score [7] | PBM binding z-score [8] | PBM binding z-score [9] | PBM binding z-score [10] | PBM binding z-score [11] | PBM binding z-score [12] | PBM binding z-score [13] | PBM binding z-score [14] | PBM binding z-score [15] | PBM binding z-score [16] | PBM binding z-score [17] | PBM binding z-score [18] | PBM binding z-score [19] | PBM binding z-score [20]
CGTCAAAGTTCAAGGTAACGTAACAGAAAGCAGC | 6.65 | 5.73 | 2.59 | 3.46 | 1.01 | 4.81 | 4.45 | 5.18 | 2.02 | 3.97 | 0.893 | 2.47 | 1.4 | 0.701 | 2.19 | 4.2 | 2.44 | 3.28 | 1.04 | 5.17
CCAATTAGTTGACCATAAGGGCAACCGAAGCTCG | 0.987 | 0.336 | 0.562 | 0.314 | 0.402 | 0.626 | 0.453 | 0.425 | -0.327 | 0.254 | 0.617 | 0.411 | 0.198 | 0.147 | 1.75 | 0.497 | 0.892 | 0.865 | 1.38 | 1.67
CGTCCAAGGTCAAAGGTCAGTGACGAGATGACGG | 8.29 | 6.97 | 3.55 | 6.4 | 2.01 | 7.03 | 10.8 | 9.11 | 8.03 | 9.31 | 4.07 | 5.8 | 1.24 | 0.0683 | 6.48 | 7.17 | 2.08 | 8.72 | 2.59 | 5.86
ACATGTAGGTTAGCTGGGGTCATTCAGACTAGGC | 5.12 | 5.55 | 2.93 | 4.9 | 1.56 | 4.85 | 4.21 | 4.58 | 1.87 | 3.39 | 5.83 | 4.97 | 2.39 | 2.35 | 6.39 | 6.77 | 5.5 | 6.23 | 2.18 | 3.1
TCATATAGGTAAAAAGGTGAAAGTCCGTAAGTTA | 1.56 | 1.85 | 0.558 | 1.8 | 0.394 | 3.53 | 3.87 | 5.05 | 5.01 | 5.53 | 4.17 | 4 | 0.729 | 0.649 | 1.85 | 1.4 | 0.696 | 2.87 | 1.81 | 2.03
CCGACTGGGGTAAGGTTACCATAACGCACAGCCA | 0.62 | 1.11 | -0.0991 | 1.31 | -0.565 | 2.14 | 2.11 | 2.5 | 0.595 | 1.71 | 1.25 | 2.26 | -0.489 | -1.25 | 0.783 | 0.899 | -0.126 | 1.55 | 0.484 | 1.3
AGAACGAGGGCAATGAGTTGATAGTACGGGTGGC | 0.224 | 0.29 | -0.524 | -0.18 | -0.473 | 1.56 | 1.5 | 0.768 | 0.0705 | 0.415 | 3.34 | 2.4 | -0.466 | 0.0133 | 0.221 | 2 | 6.24 | 0.19 | -0.58 | 2.11
CAAACTAGGTCACGAAATGTCAAAGTCGAATGAC | 4.45 | 5.4 | 1.06 | 3.49 | 0.702 | 5.42 | 9.32 | 7.56 | 6.2 | 7.61 | 8.65 | 9.32 | 6.88 | 5.58 | 3.3 | 2.74 | 0.475 | 3.64 | 1.83 | 4.39
ACTAGCATGCCAAGTTTGGGTCACTCAAACAAAG | 0.0536 | 0.057 | -0.432 | 0.606 | -0.573 | 1.23 | 0.0927 | 0.138 | -0.204 | -0.214 | -0.0858 | 0.673 | -0.779 | -0.563 | 0.0985 | 0.71 | -0.444 | 1.14 | -0.448 | 1.28
TCGAGTAGCTTAGTCGGGGCATTCAGCCAACATA | -0.445 | -0.555 | -0.699 | -0.343 | -0.785 | -0.102 | -0.707 | -0.0775 | 0.66 | 0.255 | 0.289 | -0.763 | -1.22 | -0.887 | -1.34 | -0.503 | -1.1 | -0.495 | -0.83 | -0.355
AGTCAAAGTTCAGGACGAGGTAACCTAAAGCACG | 4.17 | 3.71 | 1.24 | 1.96 | 0.245 | 3.49 | 4.24 | 4.79 | 2.04 | 3.75 | -0.128 | 2.2 | 0.0369 | 0.548 | 2.47 | 2.74 | 1.53 | 2.96 | 0.958 | 4.23
CCAGACAGGTGCGAAGGTAACTCAGCCTCGATTA | -0.321 | -0.36 | -0.34 | -0.424 | -0.755 | -0.406 | 0.0695 | -0.0964 | -0.987 | -0.523 | -0.128 | -0.749 | -1.66 | -1.77 | -0.207 | -0.494 | -0.385 | -0.323 | 0.0972 | -0.199
CCTAGCACGCCAGGGTCACTCAAGCATTTCGCTT | 1.59 | 1.52 | -0.519 | 1.79 | -1.1 | 2.81 | 0.36 | 0.763 | -0.35 | -0.137 | -0.508 | 0.0216 | -0.715 | -1.26 | 0.342 | 2.48 | -0.243 | 2.55 | -0.31 | 2.44
ACTAGTTGGTCAGCTGAGGTCAGACACAATTCGG | 2.41 | 1.65 | 1.19 | 2.03 | 0.149 | 2.42 | 0.879 | 1.07 | 0.223 | 0.908 | 1.02 | 1.86 | 0.583 | 0.951 | 1.04 | 4.31 | 0.813 | 2.75 | 0.218 | 2.86
GCATATAGGTAATACAAGGTGAAAGGCCGATTGT | 0.496 | 1.99 | 0.36 | 0.488 | -0.248 | 1.97 | 2.16 | 2.86 | 1.05 | 2.2 | 3.82 | 3.44 | 0.554 | 0.825 | 0.878 | 0.592 | 0.222 | 1.66 | 0.91 | 0.547
